We go through 25 compounds from PubChem BioAssay.

A short description of this assay: probe aLefty2 binding to arrayed compounds – biochemical, biotinylated probe, 635/667 nm fluorescence, primary screen (AID 1094).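 Note: score merges spot fluorescence near 667 nm with spot signal-to-noise ratio.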 The conditions noted are these: small-molecule microarray, higher = more signal.
`COc1ccc(C(O)C2C=CC3C(=O)N(c4ccccc4)C(=O)C3N2Nc2ccccc2F)cc1` (stereo not given) gave a composite z-score of 0.183.
With `COCCOC(=O)N1C(=O)[C@@]2(c3cc(C#CCC(C(=O)OC)C(=O)OC)ccc31)[C@H](c1ccc(O)cc1)N1[C@H](c3ccccc3)[C@H](c3ccccc3)OC(=O)[C@H]1[C@@H]2C(=O)NC[C@H](O)c1ccccc1`, the composite z-score is -0.0788.
For `COCC(=C=CC[C@H](O)c1cccc(OCCO)c1)C[C@H](O)COCc1ccccc1` the value was 0.084.
In turn, `C=C(C)[C@@H]1CC=C(C(O)C2C=CC3C(=O)N(c4ccccc4)C(=O)C3N2Nc2ccc(C#N)cc2)CC1` (stereo not given in full) showed a composite z-score of 0.386.
For `COc1ccc(NC(=O)O[C@H]2[C@@H]3OC(=O)[C@H](Cc4cccc(Br)c4)C/C=C/C[C@@H](Cc4cccc(Br)c4)C(=O)O[C@H]3[C@@H](OC)O[C@@H]2CO)cc1` the value was 0.123.
For `C=C(/C(=C/C[C@H](OC(=O)c1ccncc1)c1cccc(OCCO)c1)c1cnc2ccccc2c1)C(C)C` the value was -0.115; for `CS(=O)(=O)CCOC(=O)C1=CC(CCCO)=CC(C2CC2)N(Cc2cccc(OC(F)(F)F)c2)C=C1C(=O)OCCS(C)(=O)=O` (stereo not given), 0.203; for `NC(=O)[C@H]1[C@@H]2C(=O)O[C@@H](c3ccccc3)[C@@H](c3ccccc3)N2[C@@H](c2ccc(O)cc2)[C@]12C(=O)Nc1ccc(C#CC3=CCCCC3)cc12`, -0.185.
Compound `[N-]=[N+]=NCc1ccccc1[C@@H]1OC(c2ccc(OCCCO)cc2)=N[C@]1(Cc1ccccc1)C(=O)NCCN1CCOCC1` showed a composite z-score of 0.242.
To `COc1cc(C(O)C2C=CC3C(=O)N(Cc4ccccc4)C(=O)C3N2n2cnnc2)cc(OC)c1OC` (stereo not given) belongs 0.327; to `C=CCN1C(=O)[C@@]2(O[C@@H](CCO)[C@H]([Si](C)(C)c3ccc(OC)cc3)[C@H]2C)c2cc(N3CCOC3=O)ccc21`, -0.0755.
In turn, `CC(C)[C@H]1NC(=O)[C@@]23C(=O)N[C@@H](Cc4ccccc4)C2[C@H](C)[C@@]2(C)O[C@H]2C3/C=C/C/C=C\CNC(=O)[C@H](Cc2ccccc2)NC1=O` (stereo not given in full) had a composite z-score of -0.052.
Compound `O=C1C2C=CC(C(O)c3ccco3)N(Nc3ccccc3)C2C(=O)N1c1ccccc1` (stereo not given) showed a composite z-score of -0.147.
As for `CC(C)C[C@@H]1NC(=O)[C@@]23C(=O)N[C@@H](Cc4ccccc4)C2[C@H](C)[C@@]2(C)O[C@H]2C3/C=C/C/C=C\CNC(=O)[C@@H](C)NC1=O` (stereo not given in full), the composite z-score is -0.178.
For `CCN(CC)c1ccc(N2CC=CC34O[C@@H]5/C=C\CCC(C)OC(=O)C5[C@H]3C(=O)N(C(C)CO)[C@@H]4C2=O)cc1` (stereo not given in full) the value was -0.149.
The compound `CO[C@H]1O[C@H](CO)[C@@H](OC(=O)c2ccc(Br)cc2)[C@@H]2OC(=O)[C@H](Cc3ccccc3)C/C=C/C[C@@H](Cc3ccccc3)C(=O)O[C@@H]12` gave a composite z-score of 0.13.
To `CC(C)C(CO)N1C(=O)[C@@H]2[C@H]3C(=O)OCC=C[C@H]3OC23C=CCN(C(C)(C)C)C(=O)[C@@H]13` (stereo not given in full) belongs -0.168.
Regarding `[N-]=[N+]=Nc1ccccc1C[C@]1(C(=O)O)N=C(c2ccc(OCCCO)cc2)O[C@H]1c1ccccc1N=[N+]=[N-]`, the composite z-score was determined as 0.376.
Regarding `C=C(/C(=C/C[C@@H](OC(=O)c1ccncc1)c1cccc(OCCO)c1)c1cnc2ccccc2c1)C(C)C`, the composite z-score was -0.0042.
To `CCCNC(=O)[C@@]1(Sc2ccc(C)cc2)CC(=O)N(C(C)C)[C@@H]1c1ccc(CO)cc1I` belongs 0.0444; to `C=CCNC(=O)[C@@H]1[C@H]2C(=O)O[C@H](c3ccccc3)[C@H](c3ccccc3)N2[C@H](c2ccc(OCCO)cc2)[C@@]12C(=O)N(C(=O)OCCOC)c1ccc(C#CCCO)cc12`, -0.0861.
In the case of `CCCCCCCCCCC(O)C1C=CC2C(=O)N(c3ccccc3)C(=O)C2N1Nc1ccccc1F` (stereo not given), the composite z-score is -0.0713.
For `COC(=O)C1N=C(c2ccc(OCCCO)cc2)N(c2ccccc2)O1` (stereo not given) the value was 0.156.
For `COC(=O)[C@@]1(Cc2ccc(F)cc2)[C@H]2c3cc(C(=O)N4CCCC4)n(C)c3C[C@H]2CN1C(=O)c1ccccc1` the value was 0.744.
`O=C1C2C=CC(C(O)C=Cc3ccc([N+](=O)[O-])cc3)N(Nc3ccccc3)C2C(=O)N1c1ccccc1` (stereo not given): the composite z-score came to 0.349.
